Most compounds without a hit are left out; they make up all but 10% or so of the library.
Six1-Eya2 blk: blocks human Six1 binding to Eya2 | activity change, % (concentration not given with the values) | Q15475+O00167 | AlphaScreen GST-Six1/His-Eya2 binding, biochemical; stronger effect = lower value | AID 651725 | 360,000 tested, 0.56% active; in the data active means activity change below about -65%; inconclusive means mostly about -30% to -63%
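Six1/Eya2 binding was read as AlphaScreen signal after compounds were pinned into GST-Six1 plus His-tagged Eya2 (5X stock 250/500 nM) in pH 8.0 Tris/NaCl/TCEP buffer, beads added, then incubated 1 h, 37 C, dark.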
G9a block: G9a (human) methyltransferase inhibition. Q96KQ7. G9a H3K9 monomethylation, AlphaScreen, 2 h. Potency, µM (titrated, usually from 102 µM), hits mostly inhibitors. 350,000 tested, 8.8% active. AID 504332; further: nearly all actives have a fitted effect of over 75% in size
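Using a bead-based AlphaScreen, monomethylated H3K9 product from 2 h room-temperature reactions (G9a 20 nM, peptide 500 nM, SAM 20 uM) was detected with 0.5 ug/mL rabbit anti-H3K9me1 antibody.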
JMJD2A Tudor inh: inhibitors of human JMJD2A Tudor domain; Potency, µM (series often up to 114 µM), actives largely listed as inhibitors; AlphaScreen JMJD2A-Tudor / H3K4me3 peptide binding; 390,000 tested, 4.4% active; further: nearly all actives have a fitted effect of over 50% in size
CtBP-E1A inh: inhibitors of CtBP/E1A interaction. AID 651724. 340,000 tested, 0.49% active. AlphaScreen GST-E1A/His-CtBP binding, 1536-well; stronger effect = lower value. activity change, % (test concentration not listed); in the data active means activity change below about -65%; inconclusive means mostly about -30% to -63%
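GST-E1A and His-tagged CtBP (125 nM each as 5X stock) were preincubated with pin-transferred compound for 2 h at 37 °C in the dark, then glutathione donor and nickel acceptor beads were added for 1 h before AlphaScreen reading.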
BAZ2B block: BAZ2B (human) inhibition; Q9UIF8; AlphaScreen BAZ2B-H3K14Ac peptide displacement; Potency, µM (top dose mostly 114 µM), usual class: inhibitors; 360,000 tested, 4.4% active; AID 504333; further: nearly all actives have a fitted effect of over 60% in size
Target sequence (Q9UIF8 whole entry, looked up): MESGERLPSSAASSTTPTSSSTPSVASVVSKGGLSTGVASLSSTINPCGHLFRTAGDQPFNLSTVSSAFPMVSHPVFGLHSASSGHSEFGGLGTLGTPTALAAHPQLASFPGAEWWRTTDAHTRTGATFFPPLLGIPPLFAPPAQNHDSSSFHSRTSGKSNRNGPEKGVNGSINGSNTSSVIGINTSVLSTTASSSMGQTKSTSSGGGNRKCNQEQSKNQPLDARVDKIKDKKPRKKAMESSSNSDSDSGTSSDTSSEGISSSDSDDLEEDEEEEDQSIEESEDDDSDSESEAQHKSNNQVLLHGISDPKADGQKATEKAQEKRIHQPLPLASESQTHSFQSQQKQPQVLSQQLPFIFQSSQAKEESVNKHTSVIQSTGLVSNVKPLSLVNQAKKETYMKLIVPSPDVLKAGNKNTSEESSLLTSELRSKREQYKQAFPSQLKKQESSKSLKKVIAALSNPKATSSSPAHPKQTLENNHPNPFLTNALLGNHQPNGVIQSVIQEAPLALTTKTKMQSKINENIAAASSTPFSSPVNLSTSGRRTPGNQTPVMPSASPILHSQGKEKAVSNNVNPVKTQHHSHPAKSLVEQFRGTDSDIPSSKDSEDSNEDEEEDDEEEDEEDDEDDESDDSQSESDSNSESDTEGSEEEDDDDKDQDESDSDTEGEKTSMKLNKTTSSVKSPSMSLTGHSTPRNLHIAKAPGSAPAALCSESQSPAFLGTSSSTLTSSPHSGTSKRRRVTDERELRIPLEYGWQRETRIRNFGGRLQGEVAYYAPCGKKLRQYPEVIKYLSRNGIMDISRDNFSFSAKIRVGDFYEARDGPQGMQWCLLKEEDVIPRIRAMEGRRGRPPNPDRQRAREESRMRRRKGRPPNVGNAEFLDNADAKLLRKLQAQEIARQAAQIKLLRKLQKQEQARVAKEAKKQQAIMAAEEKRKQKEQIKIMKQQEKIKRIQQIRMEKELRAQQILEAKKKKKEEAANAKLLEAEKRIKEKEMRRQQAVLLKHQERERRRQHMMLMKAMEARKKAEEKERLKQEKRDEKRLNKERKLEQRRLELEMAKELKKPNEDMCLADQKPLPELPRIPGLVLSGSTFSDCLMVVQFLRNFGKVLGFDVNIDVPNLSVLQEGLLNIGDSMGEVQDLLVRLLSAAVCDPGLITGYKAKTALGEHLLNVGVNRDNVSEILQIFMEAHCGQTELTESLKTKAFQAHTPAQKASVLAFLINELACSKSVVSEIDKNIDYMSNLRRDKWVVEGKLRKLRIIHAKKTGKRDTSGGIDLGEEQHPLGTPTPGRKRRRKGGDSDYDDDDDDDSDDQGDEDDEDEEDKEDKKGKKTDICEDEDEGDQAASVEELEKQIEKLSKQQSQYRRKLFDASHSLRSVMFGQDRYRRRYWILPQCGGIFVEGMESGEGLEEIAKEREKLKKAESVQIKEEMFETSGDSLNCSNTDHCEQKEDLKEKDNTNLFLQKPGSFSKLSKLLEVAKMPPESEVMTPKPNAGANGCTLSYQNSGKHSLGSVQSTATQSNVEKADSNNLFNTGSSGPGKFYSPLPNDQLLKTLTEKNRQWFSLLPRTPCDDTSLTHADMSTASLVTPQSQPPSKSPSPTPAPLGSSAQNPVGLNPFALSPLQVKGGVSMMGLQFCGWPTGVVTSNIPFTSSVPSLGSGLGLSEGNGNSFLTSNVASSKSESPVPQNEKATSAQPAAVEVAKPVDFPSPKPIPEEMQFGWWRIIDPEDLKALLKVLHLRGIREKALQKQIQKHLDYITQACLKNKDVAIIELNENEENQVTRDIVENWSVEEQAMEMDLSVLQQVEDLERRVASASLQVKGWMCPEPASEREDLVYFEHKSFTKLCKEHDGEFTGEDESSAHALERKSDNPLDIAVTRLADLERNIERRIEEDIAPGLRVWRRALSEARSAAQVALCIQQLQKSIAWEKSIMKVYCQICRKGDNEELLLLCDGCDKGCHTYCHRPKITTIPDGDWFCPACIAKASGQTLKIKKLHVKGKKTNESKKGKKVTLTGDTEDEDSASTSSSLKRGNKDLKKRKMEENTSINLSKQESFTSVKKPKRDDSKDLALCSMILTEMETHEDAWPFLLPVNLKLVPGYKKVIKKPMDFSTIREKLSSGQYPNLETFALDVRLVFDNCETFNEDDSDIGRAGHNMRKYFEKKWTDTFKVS
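Multi-concentration screen (max 110 uM) measuring displacement of acetylated histone H3 peptide from BAZ2B by AlphaScreen, using 50 nM protein, 50 nM peptide and 10 ug/mL streptavidin donor plus Ni-chelate acceptor beads.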
HP1b binding inh: blocks HP1-beta chromodomain binding to methylated histone tails; Potency, µM (top dose mostly 114 µM), actives largely listed as inhibitors; 390,000 tested, 0.56% active; P83916; AlphaScreen HP1-beta / biotin-H3K9me3 peptide binding; further: nearly all actives have a fitted effect of over 70% in size
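HP1-beta protein (50 nM final) preincubated 30 min at room temperature with biotinylated H3(1-18)K9me3 peptide (50 nM) in PBS pH 7.4, 0.01% Tween-20, then compound added for 30 min. AlphaScreen streptavidin donor/nickel chelate acceptor beads (10 ug/mL final), 30 min dark, luminescence read.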
A number is an active result; i = inactive; ? = inconclusive; nt = no result shown; [ ] = dose if it differs, or a comment. Unless noted, the call rests on the fitted dose curve; in most records, active means well fitted inhibition curve with a large enough effect; inconclusive means small, poorly fitted or top-dose-only effect; inactive means no such curve, though single readings can be large or run the other way.

SMILES | Six1-Eya2 blk | G9a block | JMJD2A Tudor inh | CtBP-E1A inh | BAZ2B block | HP1b binding inh
CC1CCCN(c2c([N+](=O)[O-])c(=O)oc3ccccc23)C1 (stereo not given) | i | 45µM | i | i | i | i
CCCCNC(=O)N(C)c1nc2ccccc2s1 | i | 50µM | i | i | i | i
CCN(CC)S(=O)(=O)c1ccc(NCc2ccccc2)nc1 | i | i | i | i | i | i
CCCCc1nn2c(=O)cc(COC(=O)C(C)Oc3ccccc3)nc2s1 (stereo not given) | nt | i | i | nt | i | i
O=C(Nc1nc(-c2ccc(Cl)s2)cs1)c1cccs1 | i | 50.1µM | i | i | i | i
COc1cc([N+](=O)[O-])cc(/C=N/NC(=O)c2ccc(NC(=O)c3ccc(C)cc3)cc2)c1O | i | i | i | ? | i | i
Cc1nc2cc(NCc3ccc(Cl)cc3)ccc2n1C | i | nt | ? | i | i | i
CC(C)(C)NC(=O)CSc1ncnc2c1nnn2Cc1ccccc1Cl | i | i | 50µM | i | i | i
CC(C)CCN1C(=O)c2ccc(C(=O)Nc3ccccn3)cc2C1=O | i | i | i | i | i | i
Cc1ccc(C(=O)Oc2ccc([N+](=O)[O-])cc2)cc1S(=O)(=O)N1CCCCCC1 | -85 | i | i | i | i | i
OCc1ccc(O)c2ncccc12 | -88 | i[0.501 µM] | 40µM | -92 | 1.4µM | i
O=C(NC(=S)Nc1ccccc1)c1ccc(Br)o1 | i | ? | i | nt | i | i
CC1(C)C(c2ccccc2)=NC(c2ccc(Br)cc2)N1O (stereo not given) | i | nt | i | i | i | i
CC(C)(C)c1ccc(C(=O)NCCOc2ccccc2)cc1 | i | nt | i | i | ? | i
O=C1C2CCCN2C(=O)N1CCCCN1CCN(CCO)CC1 (stereo not given) | i | i | i | i | i | i
O=C(N[C@@H]1CC[C@H](CCn2cc(-c3ccccn3)nn2)O[C@@H]1CO)c1ccncc1 | -76 | nt | nt | i | nt | nt
O=C(c1ccco1)N1CCN(CC2CC3C=CC2C3)CC1 (stereo not given) | i | ? | 1.4µM | i | 50µM | i
CCN1/C(=C/C=C/c2sc3ccccc3[n+]2CC)Sc2ccccc21 | ? | ? | i | ? | 14.1µM | i
CCN(CC)c1nn2c(=O)c(C(=O)NCCc3ccc(C)cc3)cnc2s1 | nt | i | i | nt | i | i
Cc1ccc(NCc2ccccc2-c2nnc(-c3ccccc3Cl)o2)c(C)c1 | nt | i | ? | nt | ? | i
O=C(Oc1cccc2cccnc12)c1ccc(N2C(=O)C3C4CCC(C4)C3C2=O)cc1 (stereo not given) | -88.8 | i | ? | ? | 50.1µM | i
Cc1ccccc1Nc1nc(CSc2nnc(-c3ccoc3C)n2C)cs1 | i | 40µM | i | i | ? | i
Cc1nc(N2C(=O)c3oc4ccccc4c(=O)c3C2c2cccc(OCCC(C)C)c2)sc1C (stereo not given) | nt | i | i | nt | i | i
CC(=O)N1Cc2ccccc2CC1C(=O)N1CCN(c2ccccc2)CC1 (stereo not given) | i | i | i | i | i | i
CN(C)c1ccc(N/C=C/C(=O)c2ccc(F)cc2)cc1 | i | 2.51µM | ? | i | ? | i
SMILES | Six1-Eya2 blk | G9a block | JMJD2A Tudor inh | CtBP-E1A inh | BAZ2B block | HP1b binding inh
CCOc1ccc(NCc2cccn2-c2nnc(N3CCC(C(=O)NCCCN4CC(C)CC(C)C4)CC3)s2)cc1 (stereo not given) | i | 45µM | 40µM | ? | ? | ?
CCOC(=O)c1c(CCl)nc2ccccc2c1C | i | ? | 89µM | i | ? | i
Cc1cc(-c2nnc(-c3ccccc3)c(-c3ccccc3)n2)c(C)o1 | i | 16µM | ? | i | ? | i
C/C(=N\NC(=O)C1CCCN(S(=O)(=O)c2ccccc2)C1)c1ccccn1 (stereo not given) | -86 | i | 79µM | -90 | ? | i
Cc1ccc(NCC(=O)N/N=C\c2ccc[nH]2)cc1 | i | ? | i | i | ? | i
CN(C)c1ccc(CNC(=O)c2cc3ccccn3n2)cc1 | nt | 15.8µM | ? | nt | ? | i
O=c1c(-c2ccc(F)cc2)nc2cnc(N3CCOCC3)nc2n1Cc1ccc(F)cc1 | nt | i[0.501 µM] | nt | nt | nt | nt
N#CC1=C2SCCN2C(=O)C(C#N)C12CCCCC2 (stereo not given) | i | 22µM | i | i | i | i
C=CCn1c(SCC(N)=O)nnc1-c1cccc(Br)c1 | i | i | i | i | i | i
CC(C)CCN(C(=O)c1ccc(N2CCCC2=O)cc1)c1c(N)n(Cc2ccccc2)c(=O)[nH]c1=O | i | i | i | i | i | i
O=C(Nc1cc(F)ccc1F)C1CCN(S(=O)(=O)c2cccc3nonc23)CC1 | i | ? | i | i | i | i
CCCc1cc(C(=O)N/N=C/c2cccn2C)cs1 | i | ? | ? | i | 44.7µM | ?
CN(C)/N=C/c1ccc(Sc2ccccc2[N+](=O)[O-])o1 | ? | 25µM | 40µM | ? | 20µM | 35µM
COc1ccccc1N1CCN(Cc2nc3ccccc3[nH]2)CC1 | i | i | i | i | i | i
O=C(CSc1ccc(Br)c2cccc(Cl)c12)Nc1ccc(S(=O)(=O)Nc2nccs2)cc1 | i | 32µM | ? | ? | i | i
Cn1c(N)c(C(=O)COC(=O)C2(c3cccc(F)c3)CCCC2)c(=O)n(C)c1=O | i | i | i | i | nt | i
COc1ccc(N2CCN(C(C)C(=O)Nc3nnc(C)s3)CC2)cc1 (stereo not given) | i | 56µM | ? | i | i | i
COc1ccc([N+](=O)[O-])cc1N(CC(=O)Nc1ccccc1C(=O)NC(C)C)S(C)(=O)=O | i | i | i | i | i | i
Cn1c(SCC(=O)c2cc3ccccc3o2)nnc1-c1ccccc1 | i | 11.2µM | ? | i | i | i
Cc1ccc(CN2CC(N3CCN(CC4CC4)CC3)CS2(=O)=O)cc1 (stereo not given) | i | nt | nt | i | nt | nt
Cc1cccc(-c2cc(NC(=O)COc3ccccc3F)n(-c3ccccc3)n2)c1 | nt | i | i | nt | i | i
C=CCN(C(=O)CCS(=O)(=O)c1cccc2nsnc12)c1ccccc1 | i | 45µM | i | i | i | i
CC(C)(C)c1ccc(OCCCN2CCCC2)cc1 | i | i | 22µM | nt | ? | ?
COc1ccc(C)cc1-n1nnc(S(=O)(=O)c2ccc(C)cc2)c1C | nt | i | i | nt | i | i
COc1cc(CN2CCN(Cc3c[nH]c4ccccc34)CC2CCO)cc(OC)c1 (stereo not given) | i | nt | i | nt | i | i
SMILES | Six1-Eya2 blk | G9a block | JMJD2A Tudor inh | CtBP-E1A inh | BAZ2B block | HP1b binding inh
O=C(CN1CCN(Cc2ccccc2)CC1)Nc1nc2ccccc2s1 | i | i | i | i | i | i
Cc1ccc(-n2nc(C)c(/C=N/n3c(C)n[nH]c3=S)c2Cl)cc1 | i | 3.2µM | i | i | i | i
Cc1ccc(N(Cc2ccccc2)C(=O)c2ccc(F)c(S(=O)(=O)N3CCOCC3)c2)cc1 | i | 45µM | i | i | i | i
Nc1nc(NC(=O)c2ccccc2)nn1-c1ccccc1 | i | i | i | nt | ? | i
COc1ccc(C(=O)NC(=S)NNC(=O)[C@H]2C[C@@H]2c2ccccc2)cc1OC | i | 45µM | i | i | i | i
COc1ccc(/C=C2\SC(=N)N(c3ccc(F)cc3)C2=O)cc1OC | i | i | i | i | i | i
O=P(OC1CCCCC1)(OC1CCCCC1)C(Nc1ccccc1)c1cccnc1 (stereo not given) | i | i | i | i | ? | i
